Compound activity from PubChem BioAssay.
Sampled rows, rich in hits. Any-hit rate of the full collection: about 6.7%.
Pf Dd2 growth: blocks growth of Plasmodium falciparum Dd2 parasites. P. falciparum Dd2 growth, SYBR Green, 72 h; active compounds read low. activity change, % at 10 µM. 94,000 tested, 2.3% active; in the data active = activity change below about -80%; inconclusive = no clear call, values can overlap the other calls
T cruzi growth-1: blocks T. cruzi growth in NIH3T3 culture | AID 624255 | inhibition, % at 8.34 µM | 77,000 tested, 5.9% active | T. cruzi beta-gal in NIH3T3, GalScreen luminescence, 90 h;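 active = mean inhibition above about 93%, with at least 55% of replicates each passing it, limit read from the data, passing the limit was not always enough; inconclusive = only one of those two conditions holds; inactive = neither condition holds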
C diff growth: inhibitors of Clostridium difficile growth; Clostridium difficile clinical isolate growth, OD600, 24 h; active compounds read low; growth activity, negative = inhibition, % at 16 µg/mL (by protocol); 86,000 tested, 0.25% active; AID 1259249;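 active = mean growth activity at or below -80% and every replicate also at or below -80%; inconclusive = mean at or below -80% but some replicate above -80%; inactive = mean growth activity above -80%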
T cruzi growth-2: blocks T. cruzi growth in NIH3T3 host cells; shares compounds with T cruzi growth-1; T. cruzi beta-gal in NIH3T3, GalScreen luminescence, 90 h; inhibition, % at 8.35 µM; 5,600 tested, 72% active;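 active = mean replicate inhibition above about 95% and at least 55% of replicates individually reaching it, limit read from the data; inconclusive = only one of the two criteria is met; inactive = neither criterion is met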
T cruzi growth-3: Trypanosoma cruzi proliferation inhibition; shares compounds with T cruzi growth-1; T. cruzi beta-gal in NIH3T3, GalScreen luminescence, 90 h; inhibition, % at 2.09 µM; 5,600 tested, 21% active; AID 651740;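 active = mean inhibition above about 95%, with at least 55% of replicates also reaching it, limit read from the data; inconclusive = meets just one of the two conditions; inactive = meets neither condition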
NIH3T3 tox: cytotoxicity in mouse NIH/3T3 fibroblasts; shares compounds with T cruzi growth-1; NIH/3T3 viability, CellTiter-Glo ATP luminescence, 90 h; cytotoxicity (signal decrease), % at 8.35 µM; 5,600 tested, 14% active;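 active = mean signal decrease across replicates above about 35% based on untreated-well scatter, with enough replicates individually passing, limit read from the data; inconclusive = no rule stated though some were filed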
NIH3T3 tox 2: NIH/3T3 (mouse) viability loss; shares compounds with T cruzi growth-1; inhibition, % at 24.9 µM; NIH/3T3 viability, CellTiter-Glo ATP luminescence, 90 h; 5,600 tested, 56% active;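 active = mean loss of cell viability signal at or above a set limit, and enough replicates individually reaching it; inconclusive = meets only the mean limit or only the replicate share; inactive = meets neither condition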
Each line names hits and unclear results; the compound was inactive in the other large screens (follow-up assays come after a bar, where shown).

C[C@H](CO)N1C[C@H](C)[C@H](CN(C)C(=O)c2ccccc2F)Oc2cc(C#CCN(C)C)ccc2S1(=O)=O	none
C/C=C/c1ccc([C@H]2[C@@H](CO)N(CC3CC3)[C@H]2CNS(C)(=O)=O)cc1	none
Cc1ccccc1S(=O)(=O)N1CC[C@@H]2[C@H]1c1cc(-c3cccc(F)c3)ccc1N[C@@H]2CO	T cruzi growth-1 107.3 | T cruzi growth-2 99.8 | T cruzi growth-3 inactive | NIH3T3 tox inactive | NIH3T3 tox 2 105.6
Cc1ccc(-c2cnc3c(c2)C(=O)N([C@@H](C)CO)C[C@H](C)[C@H](CN(C)Cc2ccccc2F)O3)cc1	T cruzi growth-1 100 | T cruzi growth-2 107 | T cruzi growth-3 inactive | NIH3T3 tox inactive | NIH3T3 tox 2 44
O=C(C[C@@H]1CC[C@H](NS(=O)(=O)c2ccc(F)cc2)[C@@H](CO)O1)NCCN1CCCCC1	none
COc1ccc(NC(=O)N2C[C@H]3[C@@H](c4ccccc42)[C@H](CO)N3C(=O)C2CCCCC2)cc1	none
CN1C(=O)c2cc(NC(=O)Cc3cccs3)ccc2OC[C@H]2O[C@@H](CC(=O)N[C@@H]3CCN(Cc4ccccc4)C3)CC[C@H]21	none (no result: Pf Dd2 growth)
C[C@H](NC(=O)N(C)C[C@@H]1OCc2ccccc2-c2c(n(C)c3ccccc23)C(=O)N([C@H](C)CO)C[C@H]1C)c1ccccc1	none
CO[C@H]1CN(C)C(=O)c2cc(NS(=O)(=O)c3cn(C)cn3)ccc2OC[C@@H](C)N(CC2CC2)C[C@@H]1C	none (no result: C diff growth)
Cc1noc(C)c1NC(=O)Nc1ccc2c(c1)C(=O)N([C@H](C)CO)C[C@@H](C)[C@@H](CN(C)S(=O)(=O)c1ccccc1)OCCCC[C@H](C)O2	none
C[C@H](CO)N1C[C@H](C)[C@H](CN(C)Cc2ccc3c(c2)OCO3)Oc2c(NC(=O)c3ccncc3)cccc2C1=O	T cruzi growth-1 97.3 | T cruzi growth-2 inactive | T cruzi growth-3 inactive | NIH3T3 tox inactive | NIH3T3 tox 2 inactive
CC(C)(O)C#Cc1ccc([C@H]2[C@H](CO)N3CCCCN(C(=O)c4ccc(F)cc4)C[C@@H]23)cc1	Pf Dd2 growth -94, T cruzi growth-1 122 | T cruzi growth-2 inconclusive | T cruzi growth-3 inactive | NIH3T3 tox inactive | NIH3T3 tox 2 inactive
OC[C@H]1Nc2ccc(C#Cc3ccc(F)cc3)cc2[C@H]2[C@@H]1CCN2Cc1nccs1	T cruzi growth-1 103 | T cruzi growth-2 107 | T cruzi growth-3 102 | NIH3T3 tox inactive | NIH3T3 tox 2 106
C/C=C/c1ccc([C@H]2[C@@H](CO)N(S(C)(=O)=O)[C@H]2CNC(C)C)cc1	none (no result: T cruzi growth-1)
C[C@@H]1CN([C@@H](C)CO)C(=O)c2cc(NS(C)(=O)=O)ccc2O[C@@H](C)CCCCO[C@@H]1CN(C)C	none
C[C@@H]1CCCCO[C@H](CN(C)S(=O)(=O)c2ccc(F)cc2)[C@H](C)CN([C@@H](C)CO)C(=O)c2cc(NS(=O)(=O)c3ccc(F)cc3)ccc2O1	T cruzi growth-1 110 | T cruzi growth-2 113 | T cruzi growth-3 inactive | NIH3T3 tox inactive | NIH3T3 tox 2 inactive
C[C@H](CO)N1C[C@H](C)[C@@H](CN(C)Cc2cccnc2)Oc2cc(-c3ccccc3)ccc2S1(=O)=O	none
CCC(=O)N(C)C[C@@H]1Oc2cc(C#CCN(C)C)ccc2S(=O)(=O)N([C@H](C)CO)C[C@@H]1C	none
C[C@H](CO)N1C[C@H](C)[C@H](CN(C)Cc2ccc(C(=O)O)cc2)Oc2ccc(NS(=O)(=O)c3ccc(Cl)cc3)cc2C1=O	none (no result: C diff growth)
COc1ccc(S(=O)(=O)N(C)C[C@H]2OCCCC[C@@H](C)Oc3ccc(NC(=O)Nc4ccc5c(c4)OCO5)cc3C(=O)N([C@H](C)CO)C[C@@H]2C)cc1	none
C[C@H](CO)N1C[C@H](C)[C@H](CN(C)Cc2ccc(C(F)(F)F)cc2)Oc2ccc(NC(=O)CCN3CCOCC3)cc2CC1=O	T cruzi growth-1 inconclusive | T cruzi growth-2 inactive | T cruzi growth-3 inactive | NIH3T3 tox inactive | NIH3T3 tox 2 inactive
O=C(NC1CCCC1)N1CCCCN2[C@H](C1)[C@H](c1ccc(/C=C/c3ccccc3)cc1)[C@@H]2CO	T cruzi growth-1 104 | T cruzi growth-2 104 | T cruzi growth-3 inactive | NIH3T3 tox inactive | NIH3T3 tox 2 105
C[C@H]1CCCCO[C@@H](CN(C)Cc2ccc3c(c2)OCO3)[C@@H](C)CN([C@@H](C)CO)C(=O)c2cc(NC(=O)Nc3ccc(C(F)(F)F)cc3)ccc2O1	Pf Dd2 growth -89, T cruzi growth-1 121 | T cruzi growth-2 inactive | T cruzi growth-3 116 | NIH3T3 tox 47 | NIH3T3 tox 2 105
COCC(=O)N(C)C[C@H]1Oc2cc(-c3ccc(OC)cc3)ccc2S(=O)(=O)N([C@@H](C)CO)C[C@H]1C	none
COc1ccc(CN2C[C@@H](C)[C@@H](OC)CN(C)C(=O)c3cc(NC(=O)c4nc5ccccc5s4)ccc3OC[C@H]2C)cc1	none (no result: T cruzi growth-1, C diff growth)
C[C@@H]1CN([C@@H](C)CO)C(=O)c2cc(NC(=O)Nc3ccc(F)cc3)ccc2O[C@@H](C)CCCCO[C@@H]1CN(C)CC1CCCCC1	Pf Dd2 growth inconclusive, T cruzi growth-1 116.6 | T cruzi growth-2 99.4 | T cruzi growth-3 inactive | NIH3T3 tox inconclusive | NIH3T3 tox 2 102.7
C[C@H](CO)N1C[C@H](C)[C@@H](CN(C)Cc2ccc(C(F)(F)F)cc2)OCCCC[C@H](C)Oc2ccc(NS(=O)(=O)c3cccs3)cc2C1=O	T cruzi growth-1 inconclusive | T cruzi growth-2 99 | T cruzi growth-3 105 | NIH3T3 tox 44 | NIH3T3 tox 2 106
CC(C)CC#Cc1ccc2c(c1)O[C@H](CN(C)Cc1cccc(F)c1)[C@@H](C)CN([C@@H](C)CO)S2(=O)=O	none
CCC(=O)Nc1ccc2c(c1)C(=O)N(C)C[C@H](OC)[C@H](C)CN(C(=O)c1ccncc1)[C@H](C)CO2	none (no result: C diff growth)
COc1ccc(NC(=O)Nc2ccc3c(c2)C(=O)N([C@@H](C)CO)C[C@H](C)[C@H](CN(C)Cc2ccc(C(=O)O)cc2)OCCCC[C@H](C)O3)cc1	none
O=C(C[C@@H]1CC[C@@H]2[C@H](COC[C@@H](O)CN2S(=O)(=O)c2cccc(F)c2)O1)Nc1ccc(-c2ccccc2)cc1	none
C[C@H](CO)N1C[C@H](C)[C@@H](CN(C)C(=O)C2CCCCC2)OCCCC[C@H](C)Oc2ccc(NS(C)(=O)=O)cc2C1=O	none
CO[C@@H]1CN(C)C(=O)c2cc(NC(=O)Nc3cc(F)ccc3F)ccc2OC[C@H](C)NC[C@@H]1C	none (no result: C diff growth)
C[C@@H]1CN([C@@H](C)CO)S(=O)(=O)c2ccc(C#Cc3ccccc3)cc2O[C@H]1CN(C)C(=O)Nc1ccccc1	T cruzi growth-1 123 | T cruzi growth-2 98 | T cruzi growth-3 108 | NIH3T3 tox 40 | NIH3T3 tox 2 36
C[C@@H]1CCCCO[C@@H](CN(C)C(=O)C2CCCCC2)[C@H](C)CN([C@@H](C)CO)C(=O)c2cc(NS(=O)(=O)c3ccc(Cl)cc3)ccc2O1	T cruzi growth-1 inconclusive | T cruzi growth-2 109 | T cruzi growth-3 inactive | NIH3T3 tox inactive | NIH3T3 tox 2 34
C[C@H](CO)N1C[C@H](C)[C@H](CN(C)Cc2ccc(F)cc2)OCc2ccccc2-c2ccccc2C1=O	none
CNC[C@H]1OCCCC[C@H](C)Oc2ccc(NS(=O)(=O)c3ccccc3)cc2C(=O)N([C@@H](C)CO)C[C@H]1C	none (no result: Pf Dd2 growth)
CC(C)CC#Cc1ccc2c(c1)O[C@H](CN(C)C(=O)Cc1ccncc1)[C@H](C)CN([C@H](C)CO)S2(=O)=O	none
CC=Cc1ccc2n(c1=O)C[C@@H]1[C@@H](CO)[C@H](C(=O)NCCC)N(CC3CCOCC3)[C@H]21 (mixture of isomers)	none
Cn1cnc(S(=O)(=O)N2CC[C@@H]3[C@H]2c2cc(-c4cccc(F)c4)ccc2N[C@@H]3CO)c1	T cruzi growth-1 inconclusive | T cruzi growth-2 100.7 | T cruzi growth-3 inactive | NIH3T3 tox inactive | NIH3T3 tox 2 inactive
